This experiment concerns the target Pyruvate kinase PKM (Homo sapiens) (UniProt P14618). The experiment is described as follows: Secondary assay for Activators of Human Pyruvate Kinase M2 isoform. The essentials: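 Purified hPK-M2 (10 nM) coupled to LDH (1 uM) and 0.2 mM NADH, with 0.1 mM PEP and 4.0 mM ADP in Tris-Cl pH 8.0 and 15 mM MgCl2. Initial rates from kinetic NADH fluorescence depletion over 3–6 min, normalized to fructose-bis-phosphate activation.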

From PubChem BioAssay AID1540 (National Center for Advancing Translational Sciences (NCATS), 2009) come the findings set out here.

Molecules are shown by their SMILES. Inconclusive results are not listed. Activity calls are given as the source filed them. Calls follow the shape of the dose curve; as a rule, active = well fitted activation curve with a large enough effect; inconclusive = small, poorly fitted or top-dose-only effect, or effect the other way; inactive = flat fitted curve, though single readings scatter.

Chain of Pyruvate kinase PKM (Homo sapiens) (P14618 whole entry, looked up, canonical isoform): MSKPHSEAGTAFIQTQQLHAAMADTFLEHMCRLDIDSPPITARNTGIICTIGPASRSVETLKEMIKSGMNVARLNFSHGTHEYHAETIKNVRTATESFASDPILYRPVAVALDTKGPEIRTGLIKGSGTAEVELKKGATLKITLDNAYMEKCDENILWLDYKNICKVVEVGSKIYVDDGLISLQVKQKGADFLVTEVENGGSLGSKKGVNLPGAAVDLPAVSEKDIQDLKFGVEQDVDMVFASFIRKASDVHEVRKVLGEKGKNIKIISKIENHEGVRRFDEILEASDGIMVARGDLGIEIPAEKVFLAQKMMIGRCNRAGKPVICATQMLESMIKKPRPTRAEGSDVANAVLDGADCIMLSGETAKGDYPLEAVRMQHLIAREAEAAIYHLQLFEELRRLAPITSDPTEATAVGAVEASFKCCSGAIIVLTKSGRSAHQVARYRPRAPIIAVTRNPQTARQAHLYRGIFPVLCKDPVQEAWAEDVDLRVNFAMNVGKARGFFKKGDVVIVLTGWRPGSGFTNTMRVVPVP

In the case of `C=Cc1cc2c(s1)c1cnn(Cc3ccccc3F)c(=O)c1n2C`, the Potency is 562 nM (active).
